Data published in PubChem BioAssay AID588342 (National Center for Advancing Translational Sciences (NCATS), 2011).
About 25,000 (6.9%) of roughly 360,000 compounds were called active. Entries that show only a call come without a potency. Another 9% or so got no clear call; they are omitted. Calls come from the whole dose curve; as a rule, active = well fitted inhibition curve with a large enough effect; inconclusive = small, poorly fitted or top-dose-only effect; inactive = flat fitted curve, though single readings scatter. Many of the other results were omitted from the sample, so actives are more common in it than they were.

Target: Luciferin 4-monooxygenase (Photinus pyralis) (UniProt P08659)
Sequence (P08659 whole entry, looked up): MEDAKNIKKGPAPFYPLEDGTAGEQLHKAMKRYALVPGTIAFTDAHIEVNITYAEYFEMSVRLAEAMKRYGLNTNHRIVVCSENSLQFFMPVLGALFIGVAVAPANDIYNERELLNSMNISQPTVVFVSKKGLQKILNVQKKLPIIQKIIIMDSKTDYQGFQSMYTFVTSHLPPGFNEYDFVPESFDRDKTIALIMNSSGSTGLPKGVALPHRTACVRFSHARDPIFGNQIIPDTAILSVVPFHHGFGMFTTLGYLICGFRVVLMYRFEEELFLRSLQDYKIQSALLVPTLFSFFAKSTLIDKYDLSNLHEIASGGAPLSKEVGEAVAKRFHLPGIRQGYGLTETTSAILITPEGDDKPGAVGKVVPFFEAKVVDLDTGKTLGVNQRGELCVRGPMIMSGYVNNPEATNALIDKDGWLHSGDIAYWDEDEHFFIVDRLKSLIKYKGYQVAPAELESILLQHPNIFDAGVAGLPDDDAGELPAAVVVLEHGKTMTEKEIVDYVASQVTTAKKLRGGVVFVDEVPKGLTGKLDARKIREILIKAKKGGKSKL
Assay: qHTS profiling assay for firefly luciferase inhibitor/activator using purifed enzyme and Km concentrations of substrates (counterscreen for miR-21 project); note: nearly all actives have a fitted effect of over 55% in size
Settings: purified FLuc, luminescence inhibition; series mostly up to 57.5 µM
Method in brief: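 Purified P. pyralis luciferase (10nM final) with 10uM D-luciferin and 10uM ATP (Km levels) in 50mM Tris acetate pH 7.5, 10mM Mg acetate, 0.01% Tween-20, 0.05% BSA; qHTS 6-point titration, ~60 µM downward; luminescence read.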
Potency is the fitted concentration of half-maximal effect.

SMILES | Potency
CC1CCCN(c2nc3c(S(=O)(=O)c4ccc(C(C)C)cc4)nnn3c3ccsc23)C1 (centres undefined) | inactive
O=S(=O)(O)Oc1c[nH]c2ccccc12 | 12 µM (active)
Cc1cc(C)nc(Nc2ncn[nH]2)n1 | inactive
O=C(Nc1ccc(S(=O)(=O)N2CCCC2)cc1Cl)C1=COCCO1 | inactive
COc1ccc(-c2nnc(SCC(=O)Nc3ccccc3C)o2)cc1OC | inactive
Cc1cc(C)nc(SCc2ccccc2C#N)n1 | inactive
CC1(C)CC(=O)c2c(n(S(=O)(=O)c3ccccc3)c3ccc(NS(=O)(=O)c4ccccc4)cc23)C1 | inactive
COc1ccc(C(C#N)Nc2ccccc2C)cc1 (centres undefined) | inactive
O=C(CSc1nc2ccccc2c(=O)n1CCCO)NC1CC1 | inactive
COc1ccc(C(=O)N/N=C(\C)CC(=O)Nc2ccc(Cl)cn2)cc1 | inactive
CC(Oc1ccccc1[N+](=O)[O-])C(=O)N/N=C/c1ccoc1 (centres undefined) | inactive
CN(C)CCCN(C(=O)c1ccc(S(=O)(=O)N2CCCCCC2)cc1)c1nc2ccc(Br)cc2s1 | inactive
CCN(CC)S(=O)(=O)c1ccc2c(c1)N(CC(=O)NCc1ccccc1)C(=O)CS2 | inactive
N#Cc1c(NC(=O)CCCl)sc2c1CCCCC2 | inactive
Cc1cc(C(=O)OCC(=O)N2c3ccccc3NC(=O)C2(C)C)c(C)n1-c1ccccc1 | inactive
COc1ccc(-c2[nH]c3c(c2-c2c(-n4cccc4)n(C)c(=O)n(C)c2=O)c(=O)n(C)c(=O)n3C)cc1 | inactive
COc1cccc(C(=O)NCCSc2ccc(Br)cc2)c1 | inactive
COC(=O)c1ccccc1NS(=O)(=O)c1ccc2[nH]c(=O)[nH]c2c1 | inactive
O=C(CN1CCN(C(=O)c2cccc(F)c2)CC1)Nc1ccccc1F | inactive
Fc1ccc2[nH]c3c(N4CCN(Cc5ccc6c(c5)OCO6)CC4)ncnc3c2c1 | inactive
CCC(=O)N1N=C(c2ccc(OC)cc2)CC1c1cn(-c2ccccc2)nc1-c1cccs1 (centres undefined) | inactive
CCOC(=O)c1cccc(NC(=O)c2cc(S(=O)(=O)N3CCCC(C)C3)cn2C)c1 (centres undefined) | inactive
Cc1ncc(CC(=O)n2cc(C(=O)c3cc(Cl)ccc3O)cn2)s1 | inactive
Cc1cc(OCC(=O)N(C)c2c(N)n(Cc3ccccc3)c(=O)[nH]c2=O)c(C(C)C)cc1Cl | inactive
Cc1ccc(OCCOc2cccc(/C=N/NC(N)=O)c2)cc1 | inactive

SMILES | Potency
Cc1cccc(OCC(=O)N(Cc2ccc(C(C)C)cc2)Cc2ccco2)c1C | inactive
CCCOc1ccccc1-c1nc(SCCC(=O)O)n[nH]1 | inactive
COc1ccc(CCN(Cc2cc3cccc(C)c3[nH]c2=O)C(=O)N2CCCC2)cc1OC | inactive
CCOC(=O)c1cc(OC(=O)c2ccccc2Cl)n(-c2ccccc2)n1 | inactive
O=C(NC1CCN(Cc2ccccc2)CC1)c1ccc(Cn2c(=O)c3ccccc3n(Cc3cccc(F)c3)c2=O)cc1 | inactive
S=c1[nH]nc(-c2cc(-c3ccccc3)n[nH]2)n1/N=C/c1c2ccccc2cc2ccccc12 | inactive
CCc1cc(C(c2ccccc2OC)N2CCOCC2)c(NC(=O)c2ccccc2)s1 (centres undefined) | inactive
COc1ccc(CNC(=O)c2cc3c(=O)[nH]c4ccc(C)cc4c3s2)c(OC)c1 | inactive
COc1cc(OC)c(S(=O)(=O)Nc2ccccc2C(=O)O)cc1S(=O)(=O)Nc1ccccc1C(=O)O | inactive
O=C(NCc1ccncc1)c1cccc(NS(=O)(=O)c2ccc(F)c(F)c2)c1 | inactive
CCc1ccc(NC(=O)COC(=O)c2cccs2)cc1 | 6.75 µM (active)
Cc1ccc(C)c(N2C(=O)N(Cc3c(F)cccc3Cl)c3ccccc3S2(=O)=O)c1 | inactive
CC(C)c1nc2ccc(C(=O)O)cc2[nH]1 | 15.1 µM (active)
Cc1nc2ccc(S(=O)(=O)NC(C(=O)NCc3ccccc3Cl)C(C)C)cc2s1 (centres undefined) | inactive
Cc1cc(C)nc(SCc2nnc(SCC(=O)Nc3ncc(C)s3)n2Cc2ccco2)n1 | inactive
CCN(CC)CCNC(=O)Cn1ncc2c3ccccc3n(Cc3ccccc3C)c2c1=O | inactive
Cc1ccc(NC(=O)c2cc(-c3ccccc3O)n[nH]2)cc1C | inactive
Cc1c(NC(=O)C(C)(C)C)cccc1-c1nc2ccccc2s1 | 4.78 µM (active)
O=C(NCc1ccco1)c1sc2cccc(F)c2c1Cl | inactive
COc1cccc(-c2cc(C(=O)N3CCN(c4ccccc4OC)CC3)no2)c1 | inactive
O=C(c1cc(-c2cccs2)on1)N1CCCCC1 | 23.9 µM (active)
Cc1nc2sc(C)c(C)n2c(=O)c1S(=O)(=O)NCCc1ccc(Cl)cc1 | inactive
CN(C)Cc1c(C#N)c2ccccc2n1C | inactive
CCOC(=O)CCc1c(C)c(C#N)c2[nH]c3ccccc3n2c1=O | inactive
COc1ccc(C2NC(=O)N(C)C3=C2C(=O)N(c2ccc(C(=O)O)cc2)C3)cc1 (centres undefined) | inactive

SMILES | Potency
CSc1nnc2ccc(-c3ccc(C)cc3)nn12 | inactive
CCc1nnc(NC(=O)C2CCN(C(=O)c3ccccc3C)CC2)s1 | inactive
Cc1ccc(C(=O)CCC(=O)N(C)CC(=O)Nc2c(Cl)cccc2Cl)cc1 | inactive
Cc1cc(=O)oc2c(C)c(OC(C)C(=O)NC3CCN(Cc4ccccc4)CC3)ccc12 (centres undefined) | inactive
COc1cccc(/C=C/C(=O)Nc2ccc3c(c2)OCCO3)c1 | 0.757 µM (active)
O=C(Cc1nc2ccccc2[nH]c1=O)c1ccc(Cl)cc1 | 0.757 µM (active)
COc1ccc(-c2nnc(SCc3cccnc3)o2)cc1 | 21.3 µM (active)
CC(C)(C)c1ccc(/C=C/C(=O)Nc2ncccn2)cc1 | 4.78 µM (active)
CCc1nonc1NC(=O)c1oc2ccc(Cl)cc2c1C | inactive
CCOc1ccccc1NC(=O)Cn1c2ncccc2c(=O)n1-c1ccc(C)c(C)c1 | inactive
COc1ccc(/C=N/OCc2ccccc2C#N)c(OC)c1 | 21.3 µM (active)
Cc1cc(C)cc(NS(=O)(=O)c2ccc(-c3cc(C)no3)s2)c1 | inactive
Cc1[nH]c2ccccc2c1SCC(=O)Nc1nccs1 | 23.9 µM (active)
Cc1ccnc(NS(=O)(=O)c2ccc(NC(=O)c3ccc(S(=O)(=O)N(C)C)cc3)cc2)n1 | inactive
Cc1ccc(Cl)cc1NC(=O)NC1COc2ccccc2C1 (centres undefined) | inactive
CN(C)S(=O)(=O)c1cc(C(=O)Nc2ccn(C)n2)c(Cl)cc1Cl | inactive
Cc1c(NC(=O)c2cc(-c3ccc(Cl)s3)nc3ccccc23)c(=O)n(-c2ccccc2)n1C | inactive
CCCCNC(=O)CSc1nc2cc3c(cc2c(=O)n1CCCCCC(=O)NCc1ccc2c(c1)OCO2)OCO3 | inactive
O=C(NCC1CCCO1)/C(=C\c1ccco1)NC(=O)c1ccccc1 (centres undefined) | inactive
Cc1ccc(CCNC(=O)c2ccc(CNS(=O)(=O)c3ccc(C)cc3)cc2)cc1 | inactive
O=C(c1ccccc1)N1CCC(CC2CC(c3ccc(Cl)cc3)=NO2)(C(=O)NCC2CCCCC2)CC1 (centres undefined) | inactive
Cc1cc(C)c(CN2CCN(C(=O)Cn3ccc(NC(=O)OCc4ccccc4)nc3=O)CC2)c(C)c1 | inactive
CCOc1ccc(OCC)c(NS(=O)(=O)c2ccc3[nH]c(=O)ccc3c2)c1 | inactive
COc1cc(/C=N\Nc2ccc([N+](=O)[O-])cn2)ccc1OCC(=O)O | inactive
COc1cc2c(cc1OC)C(COc1ccc(F)cc1)N(C(=O)c1ccccc1F)CC2 (centres undefined) | inactive

SMILES | Potency
O=S(=O)(c1ccc2nc(NCc3ccccc3Cl)ccc2c1)N1CCCCC1 | inactive
CC12CCC(C(=O)N3CCN(c4ncccn4)CC3)(c3nc4ccccc4nc31)C2(C)C (centres undefined) | inactive
COc1ccccc1C(=O)NNC(=O)CCN1C(=O)/C(=C\c2ccccc2)SC1=S | inactive
Cc1ccc(N/N=C2\COC(C)(C)CC2=O)cc1 | 7.57 µM (active)
Cc1ccccc1-n1c(=O)c2ccccc2n(Cc2ccc(F)cc2)c1=O | inactive
Cc1ccc2c(c1)N(C(=O)Nc1ccc(Br)cc1F)CCO2 | inactive
O=C(Nc1nsc(-c2ccccc2)n1)c1ccncc1 | 19 µM (active)
Cc1ccc(N(C(=O)Cc2cccs2)C(C(=O)NCC2CCCO2)c2ccncc2)cc1 (centres undefined) | 16.9 µM (active)
COc1ccccc1C(=O)NC(CCSC)C(=O)NNC(=O)c1csc(N2CCOCC2)n1 (centres undefined) | inactive
CCNC(=O)CC1C(=O)N(c2ccc(F)cc2)C(=O)N1CCc1sccc1C (centres undefined) | inactive
O=C(Cc1ccccc1)N/N=C/c1ccc(Cl)cc1Cl | inactive
Cc1ccc(C)c(N2CCN(C(c3ccccc3)c3nnc(-c4ccccc4)o3)CC2)c1 (centres undefined) | inactive
C/C(=N\Nc1ccc(S(N)(=O)=O)cc1[N+](=O)[O-])c1cccs1 | inactive
CCc1nn(CC(=O)Nc2cccc(C)c2C)c(=O)c2cc3sccc3n12 | inactive
O=Cc1ccc(OCc2cn3ccccc3n2)cc1 | 12 µM (active)
COC(=O)Cc1cc(=O)n(-c2nc3ccccc3s2)[nH]1 | 16.9 µM (active)
COC(=O)CN1C(=O)CSc2ccc(S(=O)(=O)Nc3cc(C)ccc3C)cc21 | inactive
Cc1ccc(-c2csc(-c3cc(C)on3)n2)cc1 | 8.49 µM (active)
COc1ccc(CC(=O)c2ccc(O)cc2O)cc1OC | inactive
Cc1[nH]n(C)c(=O)c1N=Nc1ccc(S(C)(=O)=O)cc1 | inactive
COc1cc(Br)cc2cc(S(=O)(=O)c3ccccc3)c(=O)oc12 | inactive
CCN(C(=O)Cn1cnc2sc(C)c(S(=O)(=O)N3CCN(c4ncccn4)CC3)c2c1=O)c1ccccc1F | inactive
Cc1c2cnn(-c3ccccc3)c(=O)c2c(C)n1C(C)C(=O)Nc1ccc(Br)cc1F (centres undefined) | inactive
COc1ccc(NC(=O)C2COc3ccccc3O2)cc1 (centres undefined) | 16.9 µM (active)
